The target of assay [1] is Small conductance calcium-activated potassium channel protein 1 (Rattus norvegicus) (UniProt P70606). Nature of the assay: NVS_IC_rKCaCh: NovaScreen (NVS) Ion Channel Assay for rat Potassium Channel, Ca2+ Act., VI (KCaCh) (AID 2283336). The gist of the method: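 Radioligand binding to rat forebrain membranes, cell-free, read 1 hour after dosing by filter-based scintillation counting. Compounds first run in duplicate at 25 uM, actives then in concentration series; loss of signal vs DMSO indicates displacement.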

Assay [2] has as its target Estrogen receptor (Homo sapiens) (UniProt P03372). Nature of the assay: NVS_NR_hER: NovaScreen (NVS) Nuclear Receptor Binding Assay for human Estrogen Receptor (ER) (AID 2283348). The method in brief:
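Cell-free radioligand binding with protein extracted from MCF7 cells; scintillation counting 18 hours after dosing. Loss of signal versus DMSO baseline read as displacement; primary single-concentration screen at 25 uM in duplicate, actives retested in concentration series.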

The target in assay [3] is human Serotonin, 5-Hydroxytryptamine Receptor 3 (5HT3), HTR3A (gene 3359) (UniProt P46098). Nature of the assay: NVS_LGIC_h5HT3: NovaScreen (NVS) Ligand-Gated Ion Channel Assay for human Serotonin, 5-Hydroxytryptamine Receptor 3 (5HT3) (AID 2283325). The gist of the method:
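Radioligand displacement binding to human 5-HT3 from HEK293 membranes, read by filter-based scintillation counting after 1 h. Screen at 25 uM in duplicate; chemicals passing threshold were retested in concentration-response up to 50 uM.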

Assay [4] in a line: NVS_IC_rCaBTZCHL: NovaScreen (NVS) Ion Channel Assay for Calcium Channel, Type L, Benzothiazepine Site (CaBTZCHL) (AID 2283337). The gist of the method:
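Competitive displacement of a site-specific radioligand from rat cortex membranes, measured as signal loss against DMSO baseline by filter radiodetection after 1.5 h. Single-point 25 uM primary screen.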

In assay [5] the target is human Constitutive Androstane Receptor (CAR), NR1I3 (gene 9970) (UniProt Q14994). Nature of the assay: NVS_NR_hCAR_Antagonist: NovaScreen (NVS) Nuclear Receptor Binding Assay for human Constitutive Androstane Receptor Antagonism (CAR) (AID 2283344). The method in brief:
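Cell-free TR-FRET binding read 1 h after dosing, antagonist mode; loss of signal versus DMSO baseline. Primary screen in duplicate at a single 25 uM; actives retested in concentration series.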

The target in assay [6] is chimpanzee Androgen Receptor (AR), AR (gene 747460) (UniProt O97775). Nature of the assay: NVS_NR_cAR: NovaScreen (NVS) Nuclear Receptor Binding Assay for chimpanzee Androgen Receptor (AR) (AID 2283346). The method in brief: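 Cell-free radioligand displacement using receptor protein extracted from Sf9/Sf21 cells; bound radioligand measured by scintillation counting 72 hours after chemical dosing. Loss of signal versus DMSO baseline indicates binding; primary screen single-concentration in duplicate at 25 uM, actives followed in concentration series.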
Sequence of chimpanzee Androgen Receptor (AR), AR (gene 747460) (O97775 whole entry, looked up): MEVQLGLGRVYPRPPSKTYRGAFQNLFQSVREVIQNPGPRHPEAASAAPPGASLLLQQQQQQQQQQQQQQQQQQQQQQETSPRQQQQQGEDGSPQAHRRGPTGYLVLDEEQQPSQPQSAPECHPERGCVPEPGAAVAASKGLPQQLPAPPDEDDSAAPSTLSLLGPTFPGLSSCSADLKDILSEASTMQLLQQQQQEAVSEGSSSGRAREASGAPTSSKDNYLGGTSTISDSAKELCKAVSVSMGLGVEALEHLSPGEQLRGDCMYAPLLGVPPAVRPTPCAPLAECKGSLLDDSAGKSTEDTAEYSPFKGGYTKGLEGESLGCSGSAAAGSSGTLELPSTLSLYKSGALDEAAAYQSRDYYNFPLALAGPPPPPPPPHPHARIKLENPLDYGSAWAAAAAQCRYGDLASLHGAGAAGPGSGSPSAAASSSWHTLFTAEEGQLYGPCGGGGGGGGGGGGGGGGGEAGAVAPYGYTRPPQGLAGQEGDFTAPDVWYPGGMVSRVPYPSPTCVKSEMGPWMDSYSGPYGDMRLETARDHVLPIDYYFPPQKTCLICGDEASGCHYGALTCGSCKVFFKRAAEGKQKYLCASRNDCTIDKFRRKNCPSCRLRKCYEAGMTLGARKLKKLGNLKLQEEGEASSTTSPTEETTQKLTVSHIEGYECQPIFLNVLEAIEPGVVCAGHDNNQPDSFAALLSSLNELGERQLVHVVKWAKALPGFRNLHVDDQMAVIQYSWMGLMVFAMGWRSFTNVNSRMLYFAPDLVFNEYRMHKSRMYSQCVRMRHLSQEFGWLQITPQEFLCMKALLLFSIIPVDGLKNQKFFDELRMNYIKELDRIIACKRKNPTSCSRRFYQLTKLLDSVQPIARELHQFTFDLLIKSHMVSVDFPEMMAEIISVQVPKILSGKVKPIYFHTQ

Assay [7] has as its target Estrogen receptor (Homo sapiens) (UniProt P03372). The assay is described as follows: OT_ER_ERaERa_1440: Odyssey Thera (OT) 24-hour HEK293T Protein-Complementation Assay for Estrogen Receptor-alpha/-alpha Homodimer (AID 2283349).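 Also: hits raise fluorescence above DMSO for agonists and antagonists alike.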 The gist of the method:
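Readout is the rise in mean fluorescence from reporter fragment complementation when ERα LBD (aa 310-547) units dimerize in HEK293T cells. Measured 24 h after dosing and analysed as increase over DMSO control.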

The target of assay [8] is rat Thyrotropin Releasing Hormone Receptor (TRH), Trhr (gene 25570) (UniProt Q01717). Nature of the assay: NVS_GPCR_rTRH: NovaScreen (NVS) G Protein-Coupled Receptor Assay for rat Thyrotropin Releasing Hormone Receptor (TRH) (AID 2283329).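 Also: hit means lower bound tracer signal versus DMSO baseline.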 The gist of the method: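 Test compounds are screened at 25 uM in duplicate against radioligand binding in rat forebrain membranes, with active pairs followed up over a concentration range. Detection uses filter-based radiodetection after a 4 h exposure.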
Sequence of rat Thyrotropin Releasing Hormone Receptor (TRH), Trhr (gene 25570) (Q01717 whole entry, looked up): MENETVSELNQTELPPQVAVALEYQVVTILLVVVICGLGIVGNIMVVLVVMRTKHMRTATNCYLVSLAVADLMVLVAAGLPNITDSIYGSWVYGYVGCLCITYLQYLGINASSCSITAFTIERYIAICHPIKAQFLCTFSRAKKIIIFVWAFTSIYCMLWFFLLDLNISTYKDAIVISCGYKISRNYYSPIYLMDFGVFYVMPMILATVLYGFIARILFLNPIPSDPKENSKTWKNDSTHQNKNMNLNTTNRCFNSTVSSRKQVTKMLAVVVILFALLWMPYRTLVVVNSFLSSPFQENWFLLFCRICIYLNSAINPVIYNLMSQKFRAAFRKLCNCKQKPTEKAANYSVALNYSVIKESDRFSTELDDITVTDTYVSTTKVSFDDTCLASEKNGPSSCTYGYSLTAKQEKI

In assay [9] the target is rat Glutamate, MK-801 Agonist Site (GluNMDA_MK801), Grin1 (gene 24408) (UniProt P35439). The assay is described as follows: NVS_LGIC_rGluNMDA_MK801_Agonist: NovaScreen (NVS) Ligand-Gated Ion Channel Assay for rat Glutamate, MK-801 Agonist Site (GluNMDA_MK801) (AID 2283340). The method in brief:
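Radioligand binding at MK-801 site in rat forebrain membranes, 1.5 h incubation, filter-based scintillation counting. Initially 25 uM in duplicate; actives then run in concentration-response up to 50 uM, fitted for gain of signal versus DMSO.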

Assay [10] addresses bovine Estrogen Receptor (ER), ESR1 (gene 407238) (UniProt P49884). The assay is described as follows: NVS_NR_bER: NovaScreen (NVS) Nuclear Receptor Binding Assay for bovine Estrogen Receptor (ER) (AID 2283345).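 Also: actives lower the bound radioligand count which means they displace the ER ligand.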 The gist of the method:
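Bovine uterine membranes; tritiated or iodinated radioligand; competitive displacement; 18 h; scintillation read; DMSO negative control; 25 uM duplicates, then concentration series for actives.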

In assay [11] the target is Glutamate receptor ionotropic, kainate 1 (Rattus norvegicus) (UniProt P22756). The assay is described as follows: NVS_IC_rKAR: NovaScreen (NVS) Ion Channel Assay for rat Kainic Acid Receptors (KAR) (AID 2283334; active = hit-call score of the fitted dose curve at least 0.9, where 1 is the maximum; inactive = score below 0.9). The method in brief: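 Radioligand displacement binding using rat forebrain membranes, 1 h incubation, filter-based scintillation counting. Screened in duplicate at 25 uM, with actives retested in concentration-response up to 50 uM; fitted against DMSO.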

Assay [12] deals with human Androgen Receptor (AR), AR (gene 367) (UniProt P10275). Nature of the assay: NVS_NR_hAR: NovaScreen (NVS) Nuclear Receptor Binding Assay for human Androgen Receptor (AR) (AID 2283332). The gist of the method: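 Actives from a duplicate 25 uM single-point screen went on to concentration series. Read-out after 20 h was scintillation counting of displaced radioligand in LnCAP extract, with DMSO as baseline.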
Sequence of human Androgen Receptor (AR), AR (gene 367) (P10275 whole entry, looked up): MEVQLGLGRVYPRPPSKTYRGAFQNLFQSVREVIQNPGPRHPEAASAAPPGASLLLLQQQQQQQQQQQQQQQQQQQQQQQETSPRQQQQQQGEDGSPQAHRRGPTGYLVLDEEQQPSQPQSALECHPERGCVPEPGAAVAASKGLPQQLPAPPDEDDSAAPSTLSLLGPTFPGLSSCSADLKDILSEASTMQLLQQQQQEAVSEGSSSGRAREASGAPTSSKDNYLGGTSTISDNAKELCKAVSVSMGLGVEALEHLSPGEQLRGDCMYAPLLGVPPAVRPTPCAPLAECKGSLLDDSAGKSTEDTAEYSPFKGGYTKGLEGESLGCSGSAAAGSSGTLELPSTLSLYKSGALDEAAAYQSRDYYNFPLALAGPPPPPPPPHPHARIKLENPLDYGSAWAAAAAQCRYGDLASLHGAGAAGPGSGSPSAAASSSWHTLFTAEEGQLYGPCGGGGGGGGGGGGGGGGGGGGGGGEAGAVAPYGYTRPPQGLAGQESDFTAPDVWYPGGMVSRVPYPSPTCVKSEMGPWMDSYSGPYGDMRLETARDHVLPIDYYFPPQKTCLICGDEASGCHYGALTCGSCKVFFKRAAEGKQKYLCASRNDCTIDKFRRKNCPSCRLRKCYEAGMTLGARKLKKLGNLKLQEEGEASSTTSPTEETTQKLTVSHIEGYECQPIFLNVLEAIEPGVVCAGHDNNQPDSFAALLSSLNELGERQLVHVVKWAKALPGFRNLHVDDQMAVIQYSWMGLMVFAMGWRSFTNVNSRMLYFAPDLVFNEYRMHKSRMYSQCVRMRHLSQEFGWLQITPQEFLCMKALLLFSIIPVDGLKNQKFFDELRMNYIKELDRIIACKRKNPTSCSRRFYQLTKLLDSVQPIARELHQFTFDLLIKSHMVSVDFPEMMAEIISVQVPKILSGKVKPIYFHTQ

In assay [13] the test system is guinea pig Histamine Receptor (H2), gene 100729734. Nature of the assay: NVS_GPCR_gH2: NovaScreen (NVS) G Protein-Coupled Receptor Assay for guinea pig Histamine Receptor (H2) (AID 2283342). The method in brief:
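Radioligand displacement on guinea pig striatal membranes, 1 h after dosing, filter-based scintillation counting; loss of signal versus DMSO. Single-point screen at 25 uM in duplicate, then concentration-response up to 50 uM.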

In assay [14] the target is Bile acid receptor (Homo sapiens) (UniProt Q96RI1). The assay is described as follows: NVS_NR_hFXR_Antagonist: NovaScreen (NVS) Nuclear Receptor Binding Assay for human Farnesoid X Receptor Antagonism (FXR) (AID 2283350). The gist of the method:
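Cell-free TR-FRET ligand-binding read-out on human FXR (NR1H4) in antagonist mode, measured 1 h after dosing. Primary screen in duplicate at 25 uM, actives retested in concentration series; signal loss scored versus DMSO.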

For assay [15], the target named is rat Glutamate, NMDA Agonist Site (GluNMDA), Grin1 (gene 24408) (UniProt P35439). Nature of the assay: NVS_LGIC_rGluNMDA_Agonist: NovaScreen (NVS) Ligand-Gated Ion Channel Assay for rat Glutamate, NMDA Agonist Site (GluNMDA) (AID 2283327). The gist of the method: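 Rat forebrain membranes, radioligand binding in the agonist-site protocol; 1 h after dosing; filter-based scintillation counting. Single-concentration duplicate screen at 25 uM, then concentration-response up to 50 uM for actives; gain-of-signal vs DMSO.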

The target in assay [16] is Voltage-gated inwardly rectifying potassium channel KCNH2 (Homo sapiens) (UniProt Q12809). The assay is described as follows: NVS_IC_hKhERGCh: NovaScreen (NVS) Ion Channel Assay for human Potassium Channel ERG (KhERGCh) (AID 2283333). The gist of the method:
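Cell-free radioligand competition binding on hERG protein extracted from CHO cells, read by filter-based scintillation counting 0.75 h after dosing. Primary screen at 25 uM in duplicate, actives followed in concentration series. Signal loss fitted versus DMSO.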

The subject of a further assay is NCBI gene 100848466. Nature of the assay: NVS_NR_bPR: NovaScreen (NVS) Nuclear Receptor Binding Assay for bovine Progextron Receptor (PR) (AID 2283343).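 Also: actives lower bound radioligand signal below DMSO meaning displacement of the label.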 The method in brief:
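Bovine uterine membrane preparation, cell-free; radioligand competitive displacement measured by scintillation counting 18 hours after dosing. Loss of signal versus DMSO baseline indicates binding; primary HTS single concentration 25 uM in duplicate, actives followed in concentration series.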

The target in assay [17] is bovine Gamma-Aminobutyric Acid Type A Receptor Agonist (GABAR Agonist), GABRA1 (gene 780973) (UniProt P08219). Nature of the assay: NVS_LGIC_bGABAR_Agonist: NovaScreen (NVS) Ligand-Gated Ion Channel Assay for bovine Gamma-Aminobutyric Acid Type A Receptor Agonist (GABAR Agonist) (AID 2283338). The gist of the method:
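Radioligand binding to bovine cerebellar membranes in agonist format, read by filter-based scintillation counting after 1 h. Primary screen in duplicate at 25 uM, with actives followed in concentration series. Gain of signal versus DMSO.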

Structures are written as SMILES. Several values for one entry are separate records, joined by “and”; a condition that tells them apart may be missing. Equal values may be shown once. Records with an inconclusive call do not appear. A structure can be active in one record and inactive in another. Activity calls are given as the source filed them. The calls were made as follows, unless noted: active = hit-call score of the fitted dose curve at least 0.9, where 1 is the maximum; inconclusive = response in the unintended direction; inactive = score below 0.9.

Sequence of human Constitutive Androstane Receptor (CAR), NR1I3 (gene 9970) (Q14994 whole entry, looked up): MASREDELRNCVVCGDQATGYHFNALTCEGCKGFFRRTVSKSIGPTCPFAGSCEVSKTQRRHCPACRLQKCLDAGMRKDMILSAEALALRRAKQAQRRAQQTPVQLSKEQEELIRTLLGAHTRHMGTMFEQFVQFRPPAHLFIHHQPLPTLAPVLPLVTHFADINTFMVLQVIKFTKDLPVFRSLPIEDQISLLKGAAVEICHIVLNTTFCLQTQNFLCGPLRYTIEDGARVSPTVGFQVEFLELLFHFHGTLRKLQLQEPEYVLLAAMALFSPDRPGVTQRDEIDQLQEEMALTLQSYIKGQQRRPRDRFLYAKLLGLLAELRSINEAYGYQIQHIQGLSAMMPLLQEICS
Sequence of Bile acid receptor (Homo sapiens) (Q96RI1 whole entry, looked up): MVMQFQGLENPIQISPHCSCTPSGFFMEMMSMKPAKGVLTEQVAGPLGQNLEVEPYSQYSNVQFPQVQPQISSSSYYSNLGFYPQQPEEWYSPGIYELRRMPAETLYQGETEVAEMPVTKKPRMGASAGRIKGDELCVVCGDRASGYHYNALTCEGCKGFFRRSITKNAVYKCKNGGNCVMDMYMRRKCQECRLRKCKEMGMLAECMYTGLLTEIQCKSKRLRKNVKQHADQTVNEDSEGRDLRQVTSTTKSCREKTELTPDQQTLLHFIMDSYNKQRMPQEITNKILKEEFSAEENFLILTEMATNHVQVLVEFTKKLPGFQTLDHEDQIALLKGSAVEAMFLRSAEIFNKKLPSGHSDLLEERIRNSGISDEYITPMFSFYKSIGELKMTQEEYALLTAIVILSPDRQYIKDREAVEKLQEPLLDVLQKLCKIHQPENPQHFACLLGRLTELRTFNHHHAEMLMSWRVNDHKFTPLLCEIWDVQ
Sequence of bovine Estrogen Receptor (ER), ESR1 (gene 407238) (P49884 whole entry, looked up): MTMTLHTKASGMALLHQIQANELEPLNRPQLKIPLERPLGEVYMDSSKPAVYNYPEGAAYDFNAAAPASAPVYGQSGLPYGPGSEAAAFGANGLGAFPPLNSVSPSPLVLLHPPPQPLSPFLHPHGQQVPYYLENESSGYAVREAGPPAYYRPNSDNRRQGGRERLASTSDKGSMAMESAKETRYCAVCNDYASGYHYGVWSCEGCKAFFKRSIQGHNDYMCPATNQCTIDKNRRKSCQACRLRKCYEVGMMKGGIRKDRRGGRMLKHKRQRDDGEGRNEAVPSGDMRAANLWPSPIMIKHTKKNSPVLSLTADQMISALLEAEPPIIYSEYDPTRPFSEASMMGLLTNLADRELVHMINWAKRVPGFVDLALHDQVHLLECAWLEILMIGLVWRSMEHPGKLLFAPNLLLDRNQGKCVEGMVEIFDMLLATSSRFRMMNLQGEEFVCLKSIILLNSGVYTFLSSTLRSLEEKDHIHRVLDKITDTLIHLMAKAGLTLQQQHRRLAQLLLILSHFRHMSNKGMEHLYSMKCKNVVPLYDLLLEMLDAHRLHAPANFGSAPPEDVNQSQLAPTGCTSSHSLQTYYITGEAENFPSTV
Sequence of Estrogen receptor (Homo sapiens) (P03372 whole entry, looked up, the tested form may be a part): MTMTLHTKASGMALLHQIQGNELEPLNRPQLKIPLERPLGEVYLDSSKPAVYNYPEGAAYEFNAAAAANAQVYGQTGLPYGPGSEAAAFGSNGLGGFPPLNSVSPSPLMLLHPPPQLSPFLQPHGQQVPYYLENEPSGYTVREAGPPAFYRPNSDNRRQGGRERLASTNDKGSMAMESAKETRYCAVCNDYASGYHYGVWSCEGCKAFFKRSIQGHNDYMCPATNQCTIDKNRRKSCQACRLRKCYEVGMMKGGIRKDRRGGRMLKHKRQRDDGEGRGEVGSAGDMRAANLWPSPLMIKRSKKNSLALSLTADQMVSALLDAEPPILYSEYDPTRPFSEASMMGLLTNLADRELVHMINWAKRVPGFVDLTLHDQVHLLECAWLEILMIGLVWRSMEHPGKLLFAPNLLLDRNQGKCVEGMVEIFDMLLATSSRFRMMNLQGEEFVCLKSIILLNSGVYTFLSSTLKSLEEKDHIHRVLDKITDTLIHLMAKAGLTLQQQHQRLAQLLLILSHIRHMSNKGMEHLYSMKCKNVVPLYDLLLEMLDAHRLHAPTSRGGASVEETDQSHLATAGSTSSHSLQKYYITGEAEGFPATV
Sequence of human Serotonin, 5-Hydroxytryptamine Receptor 3 (5HT3), HTR3A (gene 3359) (P46098 whole entry, looked up): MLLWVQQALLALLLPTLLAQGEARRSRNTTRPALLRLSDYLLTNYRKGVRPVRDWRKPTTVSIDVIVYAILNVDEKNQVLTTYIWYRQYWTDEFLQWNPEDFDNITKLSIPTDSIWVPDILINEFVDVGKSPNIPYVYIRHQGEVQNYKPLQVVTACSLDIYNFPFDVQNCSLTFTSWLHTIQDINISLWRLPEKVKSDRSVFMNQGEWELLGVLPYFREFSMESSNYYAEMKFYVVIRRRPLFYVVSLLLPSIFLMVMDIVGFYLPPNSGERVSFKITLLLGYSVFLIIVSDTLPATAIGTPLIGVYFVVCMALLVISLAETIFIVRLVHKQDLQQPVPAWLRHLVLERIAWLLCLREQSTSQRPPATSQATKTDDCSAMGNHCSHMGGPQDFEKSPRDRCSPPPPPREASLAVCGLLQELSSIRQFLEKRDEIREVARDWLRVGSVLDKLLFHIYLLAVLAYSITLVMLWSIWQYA

Regarding `CN(C)C=O`, the outcome in assay [1] and in assay [2] was inactive.
`CCCCCCCC(=O)O`: the molecule was called inactive in [3], in assay [4] and in assay [5].
Take `O=C(O)c1ccccc1C(c1ccc(O)cc1)c1ccc(O)cc1`: the AC50 in [5] was 427 nM (active). Moreover, the molecule was called inactive in [6] and in assay [7].
On to `ClC1=C(Cl)C(Cl)(Cl)C(Cl)=C1Cl`, for which the outcome in [8], in assay [9], in assay [10] and in assay [2] was inactive.
With `CC[C@H](C)[C@@H](C(=O)O)n1sc2ccccc2c1=O`, the molecule was called inactive in assay [11] and in assay [7].
On to `CCC(=C(c1ccc(O)cc1)c1ccc(OCCN(C)C)cc1)c1ccccc1`, for which the AC50 in [12] is 8.62 nM (active) and 653 nM (active); in [4] it was 589 nM (active); in assay [13], 1.33 µM (active); in [5], 18200 nM (active); in assay [6] it was 6.21 µM (active) and 12.9 µM (active). For the same molecule, the outcome in assay [14] was inactive.
For the molecule `Cc1cc(C)c(O)c(C)c1`, the outcome in assay [15] and in [2] was inactive.
As to `COc1ccc([N+](=O)[O-])cc1N`, in assay [16], the molecule was classed as inactive.
Turning to `CC(=O)CC(C)(C)O`, the outcome in assay [8] was inactive.
The same measure, in the same setting: the value for `Cc1ccc(S(=O)(=O)O)c(C)c1` was “inactive”.
Regarding `CC#C[C@]1(O)CC[C@H]2[C@@H]3CCC4=CC(=O)CCC4=C3[C@@H](c3ccc(N(C)C)cc3)C[C@@]21C`, the result in [13], in assay [10], in assay [7] and in assay [14] was inactive. Further, the AC50 is 8.74 nM (active) with NCBI gene 100848466; 10 µM (active) and 16.2 µM (active) and 8.77 µM (active) in assay [10]; 16.7 nM (active) and 46.7 nM (active) in assay [6].
With `CCCCCCCCCCCCCCCS(=O)(=O)Oc1ccccc1`, the molecule was classed as inactive in assay [17].
Consider `CC[C@H](c1ccc(O)cc1)[C@@H](CC)c1ccc(O)cc1`, for which the AC50 was 416 nM (active) in [12]; 2.29 nM (active) in assay [5]; 0.0334 nM (active) and 2.46 nM (active) and 2.68 nM (active) in assay [2]; 8.83 µM (active) in [14]. Moreover, the molecule was called inactive in assay [12] and in [6].

For orientation: AC50 means the concentration at which the activity in the assay is half-maximal.

These data come from PubChem BioAssay (EPA / NIEHS).
